Source: PubChem BioAssay
Only some compounds are listed: those with a hit (about 15% of all), similar ones and a draw of the others.
Sm TGR block – qHTS Assay for the Inhibitors of Schistosoma Mansoni Peroxiredoxins; purified TGR, DTNB reduction, TNB absorbance 405 nm; Potency, µM (highest dose often 114 µM), for inactives: top-dose activity change, negative = inhibition, usual class: inhibitors; actives 3% (n = 360,000); AID 485364, 2010; also: potency is read from the fitted curve at half-maximal effect; % is scaled to controls: 0 for no effect and ±100 for the full control effect; nearly all actives have a fitted effect of over 60% in size
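TGR 20 nM + NADPH 100 uM (dispensed conc.), cpd preinc 15 min RT; start with NADPH (500 uM addition) then DTNB (15 mM addition). Kinetic TNB absorbance, 405 nm filter. Four-parameter Hill fit across titration.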
HCMV inh – qHTS Assay for inhibitors of the human cytomegalovirus (HCMV); HFF cells, HCMV-luciferase reporter, 72 h; stronger effect = lower value; actives 4.5% (n = 410,000); activity change, negative = inhibition, % at 57.5 µM; in the data active = activity change below about -60%; inconclusive = no clear call, values can overlap the other calls; inactive = above about -39%; also: % is scaled to controls: 0 for no effect and ±100 for the full control effect
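Luciferase read-out from HCMV-luciferase-infected HFFs (MOI 1 PFU/cell) 72 h post infection at 37C; compounds added after 16 h cell attachment; activity normalized between buffer-only basal and Salinomycin (10uM) inhibitor controls.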
SARS PLpro yeast – qHTS of Yeast-based Assay for SARS-CoV PLP; S. cerevisiae expressing SARS-CoV PLpro, growth rescue; Potency, µM (series often up to 32.9 µM), for the others: top-dose activity, positive = growth rescue, actives largely listed as activators; actives 0.19% (n = 330,000); AID 485353, 2010; calls by dose curve; also: potency is read from the fitted curve at half-maximal effect; 0% is about no effect; nearly all actives have a fitted effect of over 55% in size
Pf growth 48h – Primary qHTS for delayed death inhibitors of the malarial parasite plastid, 48 hour incubation; actives 5.9% (n = 310,000); Potency, µM (highest dose often 28.7 µM), for inactives: at the highest dose activity change, negative = inhibition, actives largely listed as inhibitors; P. falciparum luciferase growth in erythrocytes, 48 h; also: potency is read from the fitted curve at half-maximal effect; % is scaled to controls: 0 for no effect and ±100 for the full control effect
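Erythrocytes infected with P. falciparum carrying an integrated firefly luciferase reporter (2% hematocrit, 0.1% parasitemia final) were exposed to compounds in RPMI 1640 with 0.5% Albumax at 37 C, 5% CO2. Growth inhibition was scored as reduced luminescence.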
HCV inhibitor – qHTS Assay for Inhibitors of Hepatitis C Virus (HCV); AID 651820, 2012; Potency, µM (titrated, usually from 41.8 µM), inactives show at the top dose activity change, negative = inhibition, most hits filed as inhibitors; Huh7.5.1 HCVcc-Cre infection, luciferase reporter, 44 h; actives 3.4% (n = 340,000); also: potency is read from the fitted curve at half-maximal effect; % is scaled to controls: 0 for no effect and ±100 for the full control effect
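Seed cells (1,000/well) for 4 h; treat with compound and infect with HCVcc-Cre, moi about 0.5. Incubate 44 h, then detect luciferase activity.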
Pf growth 96h – Primary qHTS for delayed death inhibitors of the malarial parasite plastid, 96 hour incubation. P. falciparum luciferase reporter growth, 96 h. Potency, µM (series often up to 28.7 µM), for inactives: top-dose activity change, negative = inhibition, hits mostly inhibitors. actives 6.9% (n = 320,000). AID 504834, 2011; also: potency is read from the fitted curve at half-maximal effect; % is scaled to controls: 0 for no effect and ±100 for the full control effect
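Compounds incubated with erythrocytes infected by luciferase-expressing P. falciparum (2% hematocrit, 0.05% parasitemia final) for 96 hours, 37 C in 5% CO2. Growth inhibition scored as decreased luciferase luminescence.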
Active calls of the source: *; ? = inconclusive; / = no result shown; + = active, no number; [ ] = another dose, or the depositor's remark. Unless noted, calls follow the shape of the dose curve; as a rule, active = well fitted curve in the direction sought with a large enough effect; inconclusive = small, poorly fitted or top-dose-only effect, or another doubt; inactive = no such curve, though single readings can be large; an effect the other way counts as inactive or inconclusive.

SMILES	Sm TGR block	HCMV inh	SARS PLpro yeast	Pf growth 48h	HCV inhibitor	Pf growth 96h
COc1cc([N+](=O)[O-])cc2sc(NC(=O)c3c(F)cccc3F)nc12	0.6%	-30.6	0.6%	92.5%	0.7%	84.2%
Oc1ccc(O)c(/C(=N/Nc2ccccc2)c2ccccc2)c1	6.31µM*	/	6.4%	?	/	?
CCOc1ccc2c(c1)C(C)=CC(C)(C)N2S(=O)(=O)c1ccc(NC(C)=O)cc1	-23.2%	?	4.6%	6.57µM*	?	45.5%
COCCN1C(=O)C(CC(=O)Nc2ccccc2)SC1=Nc1ccc(OC)cc1 (stereo not given)	2.2%	14.0	-0.3%	/	0.8%	?
CC(=O)Nc1ccc(CN2CCN(C3CCCC3)C(CCO)C2)cc1 (stereo not given)	-2.4%	-9.8	1.1%	58.6%	15.2%	8.28µM*
O=c1cc(Nc2ccc3c(c2)OCCO3)[nH]c(=O)n1-c1ccc(Cl)cc1	0.3%	-17.2	-0.9%	3.4%	4.2%	1.9%
CCc1ccc(CN(C)Cc2nc(-c3cccc(Cl)c3)no2)nc1	-8.0%[57.1 µM]	-4.6	2.7%	11.1%	8.1%	?
Cc1ccccc1NS(=O)(=O)c1ccc2[nH]cc(C(=O)N3CCCC3)c(=O)c2c1	2.3%	-20.1	/	/	/	/
O=C(CCl)Nc1cn(-c2ccccc2)nc1-c1ccc(F)cc1	31.6µM*	-72.2*	-9.6%	-29.8%	?	?
Cc1nc2ccccc2n1CCc1nc2c3ccccc3nc(SCC#N)n2n1	34.8%	/	3.7%	7.8%	/	?
CC(C)Nc1nc(NNc2nc(Cl)nc(NC(C)(C)C)n2)nc(NC(C)C)n1	11.3%	74.0	1.1%	?	-25.7%	13.1µM*
Nc1nc(N)c2c(ccc3c2ccn3Cc2cccc([N+](=O)[O-])c2)n1	/	-99.1*	/	/	/	/
COc1ccc2c(c1)[C@H]1[C@H](CO2)[C@H](c2ccccc2)[C@]2(C)C(=O)Nc3ccc(Cl)cc3C(=O)N12	/	-7.9	/	/	?	/
CCc1ccc(-c2cc(C)no2)cc1S(=O)(=O)N1CCN(c2cccc(C)c2C)CC1	7.4%	-7.6	-3.7%	5.22µM*	-0.3%	11.7µM*
Cn1c(SCC(=O)Nc2cccc3ccccc23)nc(O)cc1=O	14.7%	-5.9	3.6%	10.4µM*	8.7%	?
COc1nnc(-c2ccc(C)c(S(N)(=O)=O)c2)c2ccccc12	1.2%	-11.7	-0.3%	/	?	2.94µM*
CCOc1ccc(OCCSc2nnnn2C2CCCCC2)cc1	-4.1%	-11.2	-11.3%	11.1%	-26.6%	10.4µM*
COc1ccc(/C=N/NC(=O)CSCC(=O)Nc2ccccc2)cc1	2.3%	21.8	0.3%	49.8%	-0.4%	28.6%
COc1ccc(NC(=O)C2Cc3c(-c4ccccc4Oc4ccccc4)ccnc3O2)cc1OC (stereo not given)	/	-75.9*	/	/	/	/
CCN1C[C@@H]2[C@@H]3C(=O)N(C)C(=O)[C@@H]3[C@](CC)(C1=O)N2C(=O)c1ccc(C(C)(C)C)cc1	/	-24.0	-0.7%	/	16.4%	/
COc1ccc(CNc2ncnc3sccc23)cc1	3.0%	-73.5*	-18.9%	-7.4%	?	-1.8%
Cc1sc2ccccc2[n+]1CCC(C)S(=O)(=O)[O-] (stereo not given)	2µM*	7.9	-1.7%	7.4%	8.9%	?
COc1cccc(C2c3[nH]c4ccccc4c3C[C@H]3C(=O)N(CCCOC(C)C)CC(=O)N23)c1 (stereo not given in full)	22.3%	41.9	0.4%	-19.5%	16.7%	?
COc1ccc(S(=O)(=O)N2CCC(C(=O)NCCC(=O)NCc3cccnc3)CC2)cc1	/	-11.6	/	/	/	/
CC(=O)c1c(C)[nH]c(C(=O)CN2C(=O)NC(CCc3ccccc3)C2=O)c1C (stereo not given)	0.7%	0.0	-1.5%	?	-21.7%	?
SMILES	Sm TGR block	HCMV inh	SARS PLpro yeast	Pf growth 48h	HCV inhibitor	Pf growth 96h
COc1ccc([C@]23Cc4cc(OC)c(OC)cc4C(O2)C2=C(CC4(CCCCC4)OC2=O)O3)cc1	?	/	-0.4%[6.58 µM]	?	/	?
NC(=O)c1nsc(C(=O)N(CCc2ccccc2)C(C(=O)NC2CCCC2)c2ccco2)c1N (stereo not given)	-1.1%	-60.1*	?	?	-6.0%	10.4µM*
CC(C)(C)OC(=O)NC(CNCc1ccccc1)Cc1ccccc1 (stereo not given)	-7.5%	23.0	0.7%	?	?	?
COc1cc(-c2coc3c(C(=O)NC4CCCCC4)cccc23)ccc1O	/	0.7	/	/	/	/
Cc1ccc2[nH]c(=O)c(C(c3nnnn3Cc3ccccc3)N3CCc4ccccc43)cc2c1 (stereo not given)	20µM*	8.1	6.0%	/	31.6µM*	/
CCCCOC(=O)c1nc[nH]c1C(=O)OCCCC	/	-28.2	0.2%	0.7%	-28.7%	10.2%
COc1ccc([C@@H]2[C@H](C(=O)N3CCOCC3)CC(=O)N2C(=O)/C=C/c2ccccc2)cc1	/	-21.2	/	/	/	/
OCCN1CCN(c2ncnc3sc(-c4ccccc4)cc23)CC1	-15.2%	-25.5	0.7%	1.6%	?	-15.7%
CCOc1ccc(CCNC(=O)CS(=O)Cc2nc(-c3ccc(OC)c(OC)c3)oc2C)cc1OCC (stereo not given)	50.1µM*	-3.7	3.4%	?	?	-29.1%
COc1ccc(-c2nc3c(c(=O)n(C)c(=O)n3C)n2CC2CC(c3ccccc3)=NO2)cc1OC (stereo not given)	/	3.7	/	/	5.62µM*	/
COc1cc(/C=C2/SC(=Nc3ccc(O)cc3)NC2=O)ccc1O	-22.8%	-77.2*	0.9%	?	?	?
COc1cc(/C=C/c2cc[n+](C)cc2)ccc1OCC(=O)Nc1ccccc1	-29.3%	?	-2.5%	3.7µM*	10.5%	-9.7%
Cc1ccc(S(=O)(=O)N(Cc2cccnc2)Cc2cc3ccccc3[nH]c2=O)cc1	-19.1%	-62.4*	-0.7%	?	-9.9%	-5.9%
CCc1ccc(O)c(CNCCNCc2cc(CC)ccc2O)c1	3.5%	?	4.2%	6.57µM*	?	5.86µM*
